Screening results from PubChem BioAssay.
D1 antagonist: human D1 dopamine receptor antagonism. P21728. HEK293 TREx D1 cells, calcium flux, dopamine EC80; active compounds read low. activity change, negative = inhibition, % at 10 µM. hit rate 3.2% among 360,000. AID 504652; in the data active = activity change below about -30%; also: % is scaled to controls: 0 for no effect and ±100 for the full control effect
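Cells carrying a force-coupled, tetracycline-inducible human D1 receptor report calcium flux. Each well gets a 10 s baseline, compound with 180 s monitoring, then an EC80 dopamine stimulus with a second 180 s kinetic read.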
USP1 inh: USP1/UAF1 (human) deubiquitinase inhibition; recombinant USP1/UAF1, Ub-Rhodamine cleavage fluorescence; Potency, µM (titrated, usually from 57.1 µM), for the others: top-dose activity change, negative = inhibition, hits mostly inhibitors; hit rate 0.23% among 390,000; active = well fitted inhibition curve with a large enough effect; inconclusive = small, poorly fitted or top-dose-only effect; inactive = no such curve, though single readings can be large or run the other way; also: potency is read from the fitted curve at half-maximal effect; % is scaled to controls: 0 for no effect and ±100 for the full control effect; nearly all actives have a fitted effect of over 60% in size
Target sequence (O94782 whole entry, looked up): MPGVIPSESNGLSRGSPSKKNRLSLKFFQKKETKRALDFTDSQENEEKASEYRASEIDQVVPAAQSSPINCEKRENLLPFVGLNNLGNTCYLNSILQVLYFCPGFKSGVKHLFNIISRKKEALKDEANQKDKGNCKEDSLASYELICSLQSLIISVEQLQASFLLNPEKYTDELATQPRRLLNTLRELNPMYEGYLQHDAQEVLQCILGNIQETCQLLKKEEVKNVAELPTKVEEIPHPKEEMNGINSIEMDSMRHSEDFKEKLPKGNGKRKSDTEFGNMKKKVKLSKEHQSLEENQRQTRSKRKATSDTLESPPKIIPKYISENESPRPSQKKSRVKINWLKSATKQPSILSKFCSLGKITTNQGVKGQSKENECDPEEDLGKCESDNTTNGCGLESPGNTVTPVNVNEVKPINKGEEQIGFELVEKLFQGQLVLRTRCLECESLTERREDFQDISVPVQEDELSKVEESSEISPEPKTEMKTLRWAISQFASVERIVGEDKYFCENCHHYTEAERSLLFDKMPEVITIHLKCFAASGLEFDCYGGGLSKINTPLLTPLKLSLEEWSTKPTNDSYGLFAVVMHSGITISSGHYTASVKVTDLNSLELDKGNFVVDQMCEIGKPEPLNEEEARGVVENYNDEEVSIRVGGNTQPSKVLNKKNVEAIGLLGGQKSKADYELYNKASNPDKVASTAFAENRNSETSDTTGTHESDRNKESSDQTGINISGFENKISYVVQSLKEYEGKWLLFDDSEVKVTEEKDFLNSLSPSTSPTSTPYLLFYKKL
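In this screen, compounds sit with the deubiquitinase complex (1nM) for 15 min at room temperature before Ub-Rho is added at 150nM final. Fluorescence rise is then followed for 6 reads every 60 seconds.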
TRHR ag: agonists of human TRH receptor; activation, % at 2 µM; P34981; TRHR cells, calcium flux fluo-8, FDSS agonist mode; hit rate 0.18% among 360,000; AID 493084; also: 0% is about no effect
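TRHR-expressing cells loaded with fluo-8 calcium dye; 23 nL library compound pin-transferred, kinetic FDSS fluorescence (Ex 480/Em 530) recorded about 180 s for agonist-induced calcium release, before a 10 nM TRH EC20 addition for potentiator mode.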
D1 PAM: potentiators of human D1 dopamine receptor; HEK293 TREx D1 cells, calcium flux, dopamine EC20 potentiation; potentiation, % at 10 µM; hit rate 0.036% among 360,000; AID 504651; in the data active = potentiation above about 30%; also: 0% is about no effect
D1 agonist: activates the human D1 dopamine receptor. AID 504660. activation, % at 2 µM. hit rate 1% among 360,000. HEK293 T-REx D1 cells, calcium flux, agonist mode; also: 0% is about no effect
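Inducible HEK293 T-REx D1 cells, force-coupled to calcium signalling, were plated at 4000 cells/well with tetracycline and held overnight at 30 C. After no-wash calcium dye loading, compound-evoked calcium rise over 180 s flagged agonists.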
TRHR enhancer: TRH receptor (human) allosteric enhancement | hit rate 0.66% among 360,000 | TRHR cells, fluo-8 calcium fluorescence, EC20 TRH enhancement | enhancement, % at 2 µM | P34981; in the data active = enhancement above about 30%; also: 0% is about no effect
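TRHR-expressing cells loaded with fluo-8 calcium dye were read kinetically (ex 480/em 530) during compound addition, then stimulated with an EC20 of TRH (10 nM final). Enhancement of the Gq-mediated intracellular calcium response was scored.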
Starred values were filed as active, the others as inactive. Rows were chosen to be rich in hits. Some 4.4% of all compounds tested hit in one or more screens of this group. Rule as the data show it, unless noted: active = activation above about 30%; inactive = the rest.

Results for O=S(=O)(NCCNS(=O)(=O)c1c(F)cccc1F)c1ccc2c(c1)OCCO2 ?
D1 antagonist: -24; TRHR ag: 0; D1 PAM: 0; D1 agonist: -2; TRHR enhancer: 2

What do the screens show for `CC(C)NC(=O)CN1C(=O)c2cccnc2Sc2ccccc21`?
D1 antagonist: 4; USP1 inh: -8%; TRHR ag: 0; D1 PAM: 0; D1 agonist: 1; TRHR enhancer: -5

Results for CCC(=O)c1ccccc1OCCCn1cncn1 ?
D1 antagonist: -31*; USP1 inh: -2%; TRHR ag: 0; D1 PAM: -8; D1 agonist: 1; TRHR enhancer: -4

What do the screens show for `CCOC(=O)c1ccc2c(c1)N(CC(=O)N1CCCC1)C(=O)C(C)(C)O2`?
D1 antagonist: -10; USP1 inh: -22%; TRHR ag: 0; D1 PAM: 0; D1 agonist: 0; TRHR enhancer: 36*

Results for Cc1cccc(C2NC(=O)c3c(sc4c3CCN(C)C4)N2)c1O (configuration not stated) ?
D1 antagonist: 21; USP1 inh: inconclusive; TRHR ag: -1; D1 PAM: 0; D1 agonist: 11; TRHR enhancer: 47*

What do the screens show for `CCN(CC)CCn1c2c(c(SCC(=O)Nc3cccc(C(F)(F)F)c3)nc1=O)CCC2`?
USP1 inh: inconclusive; TRHR ag: 0; D1 PAM: -2; D1 agonist: 48*; TRHR enhancer: 0

How did CC(C)Cn1c(-c2ccco2)n[nH]c1=S do in these assays?
D1 antagonist: 4; USP1 inh: -15%; TRHR ag: 0; D1 PAM: -2; D1 agonist: 2; TRHR enhancer: 35*

How did Cc1ccccc1Nc1nc(N)nc(-c2oc3ccccc3c2C)n1 do in these assays?
D1 antagonist: -11; USP1 inh: -17%; TRHR ag: -1; D1 PAM: -8; D1 agonist: 0; TRHR enhancer: 35*

Results for CCOC(=O)C1=C(O)/C(=C/c2cc(OC)c(OC)c(OC)c2)N=C1C ?
D1 antagonist: -38*; USP1 inh: -23%; TRHR ag: -1; D1 PAM: -8; D1 agonist: 3; TRHR enhancer: 9

How did CCCCCS(=O)(=O)c1oc(-c2cccs2)nc1S(=O)(=O)c1ccc(C)cc1 do in these assays?
D1 antagonist: -22; USP1 inh: inconclusive; TRHR ag: 2; D1 PAM: -1; D1 agonist: 5; TRHR enhancer: -5

How did Cc1cc2oc(C(=O)NCc3ccncc3)c(C)c2cc1C do in these assays?
D1 antagonist: -36*; USP1 inh: -19%; TRHR ag: 0; D1 PAM: -2; D1 agonist: 0; TRHR enhancer: 30

How did Cc1ccc(C)c(NS(=O)(=O)c2ccc3c(c2)n(C)c(=O)n3C)c1 do in these assays?
D1 antagonist: -11; USP1 inh: 0%; TRHR ag: 0; D1 PAM: -1; D1 agonist: 2; TRHR enhancer: 0

What do the screens show for `O=C(CSc1ncn[nH]1)Nc1cccc(S(=O)(=O)N2CCCCCC2)c1`?
D1 antagonist: -36*; USP1 inh: -11%; TRHR ag: -1; D1 PAM: -6; D1 agonist: 9; TRHR enhancer: 6

What do the screens show for `Cc1c(Cl)cccc1NC(=S)NC1CCN(Cc2ccccc2)CC1`?
D1 antagonist: -33*; USP1 inh: -1%; TRHR ag: 3; D1 PAM: -6; D1 agonist: 15; TRHR enhancer: 6

Results for COc1ccc(-n2c(-c3cccc(F)c3)nc3c(cnn3-c3ccc(C)cc3)c2=O)cc1 ?
D1 antagonist: -17; USP1 inh: -27%; TRHR ag: 1; D1 PAM: -2; D1 agonist: 3; TRHR enhancer: 1

What do the screens show for `CCN(CC)c1ccc2cc(-c3nnc(Nc4ccc(C)cc4)s3)c(=O)oc2c1`?
D1 antagonist: -60*; USP1 inh: inconclusive; TRHR ag: 159*; D1 PAM: -1; D1 agonist: 421*; TRHR enhancer: -17

What do the screens show for `Cc1ccc(-n2ncc3c(NCCCN4CCOCC4)ncnc32)cc1Cl`?
D1 antagonist: -24; USP1 inh: inconclusive; TRHR ag: 0; D1 PAM: -4; D1 agonist: 7; TRHR enhancer: 3

What do the screens show for `CC(=O)Nc1ccc(S(=O)(=O)NNC(=O)c2cccc([N+](=O)[O-])c2)cc1`?
D1 antagonist: 1; USP1 inh: -3%; TRHR ag: -2; D1 PAM: -2; D1 agonist: 1; TRHR enhancer: 4

What do the screens show for `CC(CCc1ccccc1)NS(=O)(=O)c1ccccc1Cl` (configuration not stated)?
D1 antagonist: 12; USP1 inh: -4%; TRHR ag: -1; D1 PAM: -6; D1 agonist: 1; TRHR enhancer: 3

What do the screens show for `Cc1cc(NC(=O)CSc2nnc(-c3ccccc3)c(-c3ccccc3)n2)no1`?
D1 antagonist: -78*; USP1 inh: -14%; TRHR ag: -1; D1 PAM: -4; D1 agonist: 1; TRHR enhancer: -15

How did CCC/C(O)=C1\C(=O)CC(C)(C)CC1=Nc1ccc(OC)cc1 do in these assays?
D1 antagonist: -6; USP1 inh: -6%; TRHR ag: -1; D1 PAM: 51*; D1 agonist: 1; TRHR enhancer: 25

How did Cc1ccc(-n2c(=O)c3c(c4cc(C)ccc4n3C)n(CC(=O)NCCC3=CCCCC3)c2=O)cc1 do in these assays?
D1 antagonist: 5; USP1 inh: 10%; TRHR ag: 0; D1 PAM: 2; D1 agonist: -1; TRHR enhancer: 13

Results for Cc1ccc(S(=O)(=O)NCC(Nc2cccc(Cl)c2)c2ccccc2)cc1 (configuration not stated) ?
D1 antagonist: 7; USP1 inh: inconclusive; TRHR ag: 1; D1 PAM: -4; D1 agonist: 1; TRHR enhancer: 10

What do the screens show for `O=C(O)CCc1ccc(-c2ccccc2)n1CC(=O)Nc1cccc(C(F)(F)F)c1`?
D1 antagonist: -65*; USP1 inh: -5%; TRHR ag: 0; D1 PAM: -9; D1 agonist: 1; TRHR enhancer: 9

Results for Cc1ccc(OCC(=O)Nc2ccccc2C(=O)OCc2cc(=O)n3c(C)csc3n2)cc1 ?
D1 antagonist: 5; USP1 inh: 5%; TRHR ag: 0; D1 PAM: 0; D1 agonist: 2; TRHR enhancer: -6

How did C=CCNC(=O)c1cc(C(=O)C(C)c2ncc(C(F)(F)F)cc2Cl)c[nH]1 (configuration not stated) do in these assays?
D1 antagonist: -2; USP1 inh: -6%; TRHR ag: -1; D1 PAM: 3; D1 agonist: 36*; TRHR enhancer: 6
